# The supplement of paper PMC10037445
# In all, about 2,900 compounds were measured (“NF-kB SEAP reporter activity, fold change vs agonist alone”: median about 0.99, highest 2% from about 2.6 on). The full list was thinned out, with the highest values kept by preference.
# How the values were obtained:
# RAW-Dual [1] = assay: NF-kB SEAP reporter activity, fold change vs agonist alone; higher = enhanced NF-kB activity
# Method in brief: (§1)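 RAW-Dual macrophages were seeded in DMEM at 50,000 cells/well in 384-well plates, given 50 nL of library stock by pin tool, and given a PRR agonist 1 h later. Plates were held at 37 °C, 5% CO2 for 20 hours, after which supernatant was read for IRF by QuantiLuc luminescence and for NF-κB by QuantiBlue absorbance at 620 nm. Reporter activity is expressed as fold change over wells that received agonist alone. A well was called cytotoxic when IncuCyte confluency fell below 70% of agonist controls in both mask sets.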
# RAW-Dual [2] = assay: NF-kB SEAP reporter activity, fold change vs agonist alone; cytotoxicity flag (confluency mask): not cytotoxic; higher = enhanced NF-kB activity
# Method in brief: as §1
# RAW-Dual [3] = assay: NF-kB SEAP reporter activity, fold change vs agonist alone; cytotoxicity flag (confluency mask): cytotoxic (confluency <70% of control); higher = enhanced NF-kB activity
# Method in brief: as §1
# [4] = library stock concentration (final ~1000-fold dilution): 10 mM, cytotoxicity flag (confluency mask): not cytotoxic, agonist: Imiquimod (TLR7) […]
# [5] = library stock concentration (final ~1000-fold dilution): 10 mM, cytotoxicity flag (confluency mask): not cytotoxic, agonist: MPLA (TLR4) […]
# [6] = agonist: ODN 1826 (TLR9) 0.5 ug/mL
# [7] = agonist: Pam2CSK4 (TLR2/6) 0.1 ug/mL
# [8] = agonist: Pam3CSK4 (TLR2/1) 0.1 ug/mL
structure (smiles),measurement,setting,value
CCN(CC)CCNC(=O)c1c(C)[nH]c(/C=C2\C(=O)Nc3ccc(F)cc32)c1C.O=C(O)CC(O)C(=O)O,NF-kB SEAP reporter activity,RAW-Dual [1]; [4],0.892
same,NF-kB SEAP reporter activity,RAW-Dual [1]; [5],0.292
Cc1nn(CC(F)(F)F)cc1Nc1ncc(Br)c(NCc2ccc(S(N)(=O)=O)cc2)n1,NF-kB SEAP reporter activity,RAW-Dual [1]; [4],1.38
same,NF-kB SEAP reporter activity,RAW-Dual [1]; [5],1.33
Cc1nn(CC(F)(F)F)cc1Nc1ncc(Br)c(NCc2ccc(S(N)(=O)=O)cc2)n1 (library stock concentration (final ~1000-fold dilution): 10 mM),NF-kB SEAP reporter activity,RAW-Dual [2]; agonist: LPS (TLR4) 0.1 ug/mL,0.744
same,NF-kB SEAP reporter activity,RAW-Dual [2]; [6],1.28
same,NF-kB SEAP reporter activity,RAW-Dual [2]; [7],1.17
same,NF-kB SEAP reporter activity,RAW-Dual [2]; [8],1.54
CSCC(N)C(=O)O (stereo unspecified) (library stock concentration (final ~1000-fold dilution): 10 mM),NF-kB SEAP reporter activity,RAW-Dual [2]; agonist: LPS (TLR4) 0.1 ug/mL,1.3
same,NF-kB SEAP reporter activity,RAW-Dual [2]; [6],1.03
same,NF-kB SEAP reporter activity,RAW-Dual [2]; [7],1.12
same,NF-kB SEAP reporter activity,RAW-Dual [2]; [8],1.08
O=C(/C=C/c1cccnc1)NCCCCC1CCN(C(=O)c2ccccc2)CC1 (library stock concentration (final ~1000-fold dilution): 10 mM),NF-kB SEAP reporter activity,RAW-Dual [2]; agonist: LPS (TLR4) 0.1 ug/mL,0.56
same,NF-kB SEAP reporter activity,RAW-Dual [2]; [6],1.07
same,NF-kB SEAP reporter activity,RAW-Dual [2]; [7],0.67
same,NF-kB SEAP reporter activity,RAW-Dual [2]; [8],0.537
Nc1ccc(F)cc1NC(=O)c1ccc(CNC(=O)/C=C/c2cccnc2)cc1,NF-kB SEAP reporter activity,RAW-Dual [1]; [4],1.65
same,NF-kB SEAP reporter activity,RAW-Dual [1]; [5],1.89
COc1ccc(C2OCC3C(c4cc(OC)c(OC)c(OC)c4)OCC23)cc1OC (stereo unspecified),NF-kB SEAP reporter activity,RAW-Dual [1]; [4],0.813
same,NF-kB SEAP reporter activity,RAW-Dual [1]; [5],1.03
O=C(/C=C/c1cccnc1)NCCCCC1CCN(C(=O)c2ccccc2)CC1,NF-kB SEAP reporter activity,RAW-Dual [1]; [4],1.06
same,NF-kB SEAP reporter activity,RAW-Dual [1]; [5],0.719
O=C(/C=C/c1cccnc1)c1ccncc1,NF-kB SEAP reporter activity,RAW-Dual [1]; [4],0.871
same,NF-kB SEAP reporter activity,RAW-Dual [1]; [5],0.953
COc1ccc(C2OCC3C(c4cc(OC)c(OC)c(OC)c4)OCC23)cc1OC (stereo unspecified) (library stock concentration (final ~1000-fold dilution): 10 mM),NF-kB SEAP reporter activity,RAW-Dual [2]; agonist: LPS (TLR4) 0.1 ug/mL,1.2
same,NF-kB SEAP reporter activity,RAW-Dual [2]; [6],1
same,NF-kB SEAP reporter activity,RAW-Dual [2]; [7],1.01
same,NF-kB SEAP reporter activity,RAW-Dual [2]; [8],1.71
Nc1ccc(F)cc1NC(=O)c1ccc(CNC(=O)/C=C/c2cccnc2)cc1 (library stock concentration (final ~1000-fold dilution): 10 mM),NF-kB SEAP reporter activity,RAW-Dual [2]; agonist: LPS (TLR4) 0.1 ug/mL,3.7
same,NF-kB SEAP reporter activity,RAW-Dual [2]; [6],3.18
same,NF-kB SEAP reporter activity,RAW-Dual [2]; [7],0.749
same,NF-kB SEAP reporter activity,RAW-Dual [2]; [8],1.53
O=C(/C=C/c1cccnc1)c1ccncc1 (library stock concentration (final ~1000-fold dilution): 10 mM),NF-kB SEAP reporter activity,RAW-Dual [2]; agonist: LPS (TLR4) 0.1 ug/mL,1.03
same,NF-kB SEAP reporter activity,RAW-Dual [2]; [6],0.938
same,NF-kB SEAP reporter activity,RAW-Dual [2]; [7],1.21
same,NF-kB SEAP reporter activity,RAW-Dual [2]; [8],1.05
COC1(c2sc3c(N4CCOCC4)nc(-c4cnc(N)nc4)nc3c2C)COC1,NF-kB SEAP reporter activity,RAW-Dual [1]; [4],0.913
same,NF-kB SEAP reporter activity,RAW-Dual [1]; [5],1.05
O=C1c2cccc3c2C(CCC3)CN1C1CN2CCC1CC2 (stereo unspecified) (library stock concentration (final ~1000-fold dilution): 10 mM),NF-kB SEAP reporter activity,RAW-Dual [2]; agonist: LPS (TLR4) 0.1 ug/mL,1.5
same,NF-kB SEAP reporter activity,RAW-Dual [2]; [6],0.937
same,NF-kB SEAP reporter activity,RAW-Dual [2]; [7],0.587
same,NF-kB SEAP reporter activity,RAW-Dual [2]; [8],0.339
O=C1c2cccc3c2C(CCC3)CN1C1CN2CCC1CC2 (stereo unspecified),NF-kB SEAP reporter activity,RAW-Dual [1]; [4],0.886
same,NF-kB SEAP reporter activity,RAW-Dual [1]; [5],1.17
Cc1c(CN2CCN(C(=O)C(C)O)CC2)sc2c(N3CCOCC3)nc(-c3cnc(N)nc3)nc12 (stereo unspecified),NF-kB SEAP reporter activity,RAW-Dual [1]; [4],1
same,NF-kB SEAP reporter activity,RAW-Dual [1]; [5],1.08
COc1ccc(-c2nc(N3CCOCC3)c3sc(CN(C)c4ncc(C(=O)NO)cn4)cc3n2)cn1 (library stock concentration (final ~1000-fold dilution): 10 mM),NF-kB SEAP reporter activity,RAW-Dual [3]; agonist: LPS (TLR4) 0.1 ug/mL,4.34
same,NF-kB SEAP reporter activity,RAW-Dual [3]; [6],2.1
same,NF-kB SEAP reporter activity,RAW-Dual [3]; [7],1.3
same,NF-kB SEAP reporter activity,RAW-Dual [3]; [8],1.6
COc1ccc(-c2nc(N3CCOCC3)c3sc(CN(C)c4ncc(C(=O)NO)cn4)cc3n2)cn1,NF-kB SEAP reporter activity,"RAW-Dual [1]; library stock concentration (final ~1000-fold dilution): 10 mM, cytotoxicity flag (confluency mask): cytotoxic (confluency <70% of control), agonist: Imiquimod (TLR7) […]",2.88
same,NF-kB SEAP reporter activity,"RAW-Dual [1]; library stock concentration (final ~1000-fold dilution): 10 mM, cytotoxicity flag (confluency mask): cytotoxic (confluency <70% of control), agonist: MPLA (TLR4) […]",2.66
CSCC(N)C(=O)O (stereo unspecified),NF-kB SEAP reporter activity,RAW-Dual [1]; [4],0.816
same,NF-kB SEAP reporter activity,RAW-Dual [1]; [5],0.97
COC1(c2sc3c(N4CCOCC4)nc(-c4cnc(N)nc4)nc3c2C)COC1 (library stock concentration (final ~1000-fold dilution): 10 mM),NF-kB SEAP reporter activity,RAW-Dual [2]; agonist: LPS (TLR4) 0.1 ug/mL,1.46
same,NF-kB SEAP reporter activity,RAW-Dual [2]; [6],0.707
same,NF-kB SEAP reporter activity,RAW-Dual [2]; [7],0.459
same,NF-kB SEAP reporter activity,RAW-Dual [2]; [8],0.608
Cc1c(CN2CCN(C(=O)C(C)O)CC2)sc2c(N3CCOCC3)nc(-c3cnc(N)nc3)nc12 (stereo unspecified) (library stock concentration (final ~1000-fold dilution): 10 mM),NF-kB SEAP reporter activity,RAW-Dual [2]; agonist: LPS (TLR4) 0.1 ug/mL,1.32
same,NF-kB SEAP reporter activity,RAW-Dual [2]; [6],0.763
same,NF-kB SEAP reporter activity,RAW-Dual [2]; [7],0.412
same,NF-kB SEAP reporter activity,RAW-Dual [2]; [8],0.661
CC(C)(CNC(=O)c1cccc(-c2noc(C(F)(F)F)n2)c1)c1coc(-c2ccccc2)n1 (library stock concentration (final ~1000-fold dilution): 10 mM),NF-kB SEAP reporter activity,RAW-Dual [2]; agonist: LPS (TLR4) 0.1 ug/mL,1.03
same,NF-kB SEAP reporter activity,RAW-Dual [2]; [6],1.03
same,NF-kB SEAP reporter activity,RAW-Dual [2]; [7],0.625
same,NF-kB SEAP reporter activity,RAW-Dual [2]; [8],0.745
CC(C)(CNC(=O)c1cccc(-c2noc(C(F)(F)F)n2)c1)c1coc(-c2ccccc2)n1,NF-kB SEAP reporter activity,RAW-Dual [1]; [4],0.959
same,NF-kB SEAP reporter activity,RAW-Dual [1]; [5],1.09
Nc1ncn(C2OC(CO)C(O)C2O)c(=O)n1 (stereo unspecified),NF-kB SEAP reporter activity,RAW-Dual [1]; [4],2.59
same,NF-kB SEAP reporter activity,RAW-Dual [1]; [5],2.47
Nc1ccn(C2OC(CO)C(O)C2O)c(=O)n1 (stereo unspecified),NF-kB SEAP reporter activity,"RAW-Dual [1]; library stock concentration (final ~1000-fold dilution): 10 mM water, cytotoxicity flag (confluency mask): not cytotoxic, agonist: Imiquimod (TLR7) […]",1.46
same,NF-kB SEAP reporter activity,"RAW-Dual [1]; library stock concentration (final ~1000-fold dilution): 10 mM water, cytotoxicity flag (confluency mask): not cytotoxic, agonist: MPLA (TLR4) […]",1.33
Nc1ncn(C2CC(O)C(CO)O2)c(=O)n1 (stereo unspecified) (library stock concentration (final ~1000-fold dilution): 10 mM),NF-kB SEAP reporter activity,RAW-Dual [2]; agonist: LPS (TLR4) 0.1 ug/mL,1.55
same,NF-kB SEAP reporter activity,RAW-Dual [2]; [6],1.41
same,NF-kB SEAP reporter activity,RAW-Dual [2]; [7],1.14
same,NF-kB SEAP reporter activity,RAW-Dual [2]; [8],1.26
Nc1ccn(C2OC(CO)C(O)C2O)c(=O)n1 (stereo unspecified) (library stock concentration (final ~1000-fold dilution): 10 mM water),NF-kB SEAP reporter activity,RAW-Dual [2]; agonist: LPS (TLR4) 0.1 ug/mL,1.92
same,NF-kB SEAP reporter activity,RAW-Dual [2]; [6],1.7
same,NF-kB SEAP reporter activity,RAW-Dual [2]; [7],1.85
same,NF-kB SEAP reporter activity,RAW-Dual [2]; [8],1.83
Nc1ncn(C2OC(CO)C(O)C2O)c(=O)n1 (stereo unspecified) (library stock concentration (final ~1000-fold dilution): 10 mM),NF-kB SEAP reporter activity,RAW-Dual [2]; agonist: LPS (TLR4) 0.1 ug/mL,1.06
same,NF-kB SEAP reporter activity,RAW-Dual [2]; [6],1.91
same,NF-kB SEAP reporter activity,RAW-Dual [2]; [7],0.631
same,NF-kB SEAP reporter activity,RAW-Dual [2]; [8],0.71
Nc1ncn(C2CC(O)C(CO)O2)c(=O)n1 (stereo unspecified),NF-kB SEAP reporter activity,RAW-Dual [1]; [4],1.58
same,NF-kB SEAP reporter activity,RAW-Dual [1]; [5],1.38
